Pf Dd2 inh – blocks in vitro growth of P. falciparum Dd2. Potency, µM (doses to about 28.9 µM), most hits filed as inhibitors. P. falciparum Dd2 growth, SYBR Green, 72 h. actives 4.3% (n = 120,000); active means well fitted inhibition curve with a large enough effect; further: nearly all actives have a fitted effect of over 65% in size
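Readout: SYBR Green fluorescence, 485 nm excitation, 535 nm emission, after ~16 h lysis at 37C. Before that, Dd2-infected red cells (2.5% hematocrit) grew 72 h with compound, 29 uM top final concentration.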
Each line names hits and unclear results; the compound was inactive in the other large screens. Many of the other results were omitted from the sample, so hits are more common in it than they were.

Cc1c(Cl)cccc1-n1ncc(C(=O)N2CCN(C)CC2)c1C1CCN(C(=O)OC(C)(C)C)CC1	none
CN1CCC2(CCC1=O)CN(S(=O)(=O)c1cn(C)cn1)CCN2C (stereo not given)	none
CCc1nc(-c2c3n(c(=O)n(Cc4ccc(OC)cc4)c2=O)CCCCC3)no1	none
Cc1ccc([S+](=O)([O-])N2CCC3(CC2)Cc2ccccc2NC3=O)cc1	none
N#Cc1ccc(C(=O)N2CCCCCNC(=O)[C@@H]3CCC[C@@H]32)cc1	none
COCCNC(=O)N1CCC2(C1)C(=O)N(C)c1ccc(OC)cc12 (stereo not given)	none
CCC(CC)c1cc([C@H]2CN3CC[C@H]2C[C@@H]3COC(=O)Nc2ccc(C(C)(C)C)cc2)nc(-c2ccncc2)n1	Pf Dd2 inh 1.3µM
COC[C@H]1NC(=O)CC[C@H]1C(=O)NCCc1ccccc1	none
O=C(NCCC1CCN(C(=O)Nc2ccccc2F)CC1)c1ccccn1	none
COc1ccccc1-c1cc([C@H]2CN3CC[C@H]2C[C@@H]3COC(=O)Nc2cccc(C(C)=O)c2)nc(C)n1	none
CN(CC1(CO)CCOCC1)C(=O)c1cc(COc2ccccc2)[nH]n1	none
Cc1nnc2n1CCC(NC(=O)NCc1ccco1)CC2 (stereo not given)	none
CC1=C[C@@H](CN2CCC(O)CC2)[C@H](C(C)C)C[C@H]1Cc1nnc(C(C)(C)C)o1	Pf Dd2 inh 10µM
COCC1CN(C2CCC2)CC12CCN(C(=O)c1cn(C)cn1)CC2 (stereo not given)	none
N#Cc1ccc(CN2CCCC3(CNc4ccccc4[S+](=O)([O-])N3)C2)cc1 (stereo not given)	none
CN1C(=O)CCc2cc(NC(=O)Cc3ccc(Cl)cc3)ccc21	none
CC(C)N1C[C@H](O)C[C@H]1c1nnc2n1CCN(C(=O)Cc1cccc(F)c1)CC2	none
COc1ccc2c(c1)C1(CCN(C(=O)NC3CCCCC3)C1)C(=O)N2C (stereo not given)	none
CC1=C[C@@H](CC#N)[C@H](C(C)C)C[C@H]1CC(=O)N1CCC(C)CC1	none
COCCN1CCC(N2CCN(S(=O)(=O)c3ccc(F)cc3F)CC2)C1=O (stereo not given)	none
Cc1nc(C2CCCC2)cc([C@H]2CN3CC[C@H]2C[C@@H]3CNC(=O)CCCC(=O)O)n1	none
Cc1c(C)n(Cc2ccc(F)cc2)c2ccc(C(=O)N3CCN(c4ccc(Cl)cc4)CC3)cc12	none
COc1ccc(OCC(O)CN2CCC(O)CC2)c(CN(C)Cc2csc(C)n2)c1 (stereo not given)	none
O=C1COc2cc(C(=O)NC3CC(c4nnc(CO)n4C4CC4)C3)ccc2N1 (stereo not given)	Pf Dd2 inh 6.3µM
Cn1c(C(=O)NCCCc2nnc(N)s2)cc(=O)n(C)c1=O	none
O=C(O)CCNC(=O)N1CCCC(c2cccc(C(=O)O)c2)C1 (stereo not given)	none
COCCNC(=O)c1ccc(OC2CCN(Cc3ccc(C)s3)CC2)c(Cl)c1	Pf Dd2 inh 6.3µM
CCc1nnc([C@@H]2CC(F)(F)CN2C(=O)c2coc(C)n2)o1	none
COc1ccccc1CN1CCC(CNC(=O)c2cnn(-c3ccc(Cl)cc3)c2C2CCN(C(=O)OC(C)(C)C)CC2)CC1	Pf Dd2 inh 1.3µM
COC(=O)c1ccc(CN2C(=O)[C@@H]3C[C@@H](O)CN3C3(CN(Cc4cccc(OC(F)(F)F)c4)C3)C2=O)cc1	none
CCC(C)NC(=O)C(NC(=O)c1ccc(C)cc1)C1CCN(C(=O)c2cccc(F)c2)CC1 (stereo not given)	Pf Dd2 inh 10µM
CC1CCCN(C(=O)c2ccc(CN3C(=O)NC4(CCS(=O)(=O)CC4)C3=O)cc2)C1 (stereo not given)	none
Cc1ccc(CNC(=O)Cn2ccn3nc4c(c3c2=O)CCCCC4)cc1	none
COc1ccc2c(c1)C=C(CN1CCCC(O)(CN(C)C)C1)CO2 (stereo not given)	none
COc1ccc(CN2C[C@@H](CO)[C@H](C3CCN(C(C)=O)CC3)C2)cc1OC	none
CCCOc1cccc(C2c3c(oc4ccc(F)cc4c3=O)C(=O)N2CCCN2CCOCC2)c1 (stereo not given)	Pf Dd2 inh 6.3µM
CCC(CC)c1cc([C@H]2CN3CC[C@H]2C[C@@H]3CNC(=O)COc2ccccc2)nc(-c2ccncc2)n1	Pf Dd2 inh 0.45µM
Cn1nc(-c2cccs2)cc1[C@H]1CN2CC[C@H]1C[C@@H]2CNS(=O)(=O)c1ccccc1	none
Cc1cc2c(n1-c1ccc(C(=O)NCc3ccc(OC(C)C)cc3)cc1)CCCC2	none
O=C(c1cccnc1)N1CCCC2(COc3ccccc3[S+](=O)([O-])N2)C1 (stereo not given)	none
COc1ccccc1-c1noc(-c2ccc(N3CCN(c4ccccc4)CC3)c([N+](=O)[O-])c2)n1	Pf Dd2 inh 10µM
COCCN1CCN(C[C@@H]2C=C(C)[C@H](Cc3nnc(COc4ccc(F)cc4)o3)C[C@H]2C(C)C)CC1	Pf Dd2 inh 5µM
COc1ccc(CN(C)Cc2ccncc2C)c(OCC(O)CN2CCCC2)c1 (stereo not given)	Pf Dd2 inh 2.8µM
CC(C)NC(=O)N1CCC(N2CC(OCC3CC3)C23CCCCC3)CC1 (stereo not given)	none
Cc1nc(-c2ccc(C(F)(F)F)cc2)cc([C@H]2CN3CC[C@H]2C[C@@H]3CNC(=O)N2CCOCC2)n1	none
COc1ccc(O[C@H]2COCCN(C(=O)c3cccnc3)C2)cc1	none
Cc1c(C(=O)NC2CC(c3nnc(CO)n3C3CC3)C2)n(C)c2c(C)cccc12 (stereo not given)	none
O=C(NCC1(COc2ccccc2)C[C@@H](O)[C@@H](O)C1)C1CCCC1 (stereo not given in full)	none
Cc1ccc(-c2noc([C@@H]3Cc4nc[nH]c4CN3C(=O)c3ccc(F)cc3)n2)cc1	none
CCS(=O)(=O)Nc1ccc(C2(C(=O)NCc3ccc(F)cc3F)CCCCC2)cc1	none
CC(O)c1cc2n(n1)CCCN(CCn1cc[nH]c1=O)C2 (stereo not given)	none
CC(C)c1ccc(CNC(=O)c2cc3n(n2)CC(c2ccc4c(c2)OCO4)OC3)cc1 (stereo not given)	none
Cn1nccc1CN1CCCC2(CNc3ccccc3[S+](=O)([O-])N2)C1 (stereo not given)	none
O=C(NCc1ccco1)N1CC(n2cc(COc3ccccc3)nn2)C1	none
NC(=O)[C@@H]1CN(C(=O)C2CCC2)C[C@H]1COc1ccccc1	none
CC(c1ccccc1)N1Cc2cc(NC(=O)c3ccccc3)ccc2OCC1=O (stereo not given)	none
CCCNS(=O)(=O)c1cc(-c2nn3c(C)nnc3c3ccccc23)ccc1C	none
CCOc1ccc(-c2noc(CSc3nnc(Cc4ccccc4)n3-c3cccc(C)c3)n2)cc1	Pf Dd2 inh 10µM
COc1ccc(C(=O)N[C@@H]2CN(c3ncccn3)C[C@H]2CN(C)C)cc1F	none
CCOc1ccc(-c2nnc(Nc3ccc(S(N)(=O)=O)cc3)c3ccccc23)cc1	none
CCOc1ccc(CN2CCNC(=O)C2CC(=O)N2CCCCCC2)cc1 (stereo not given)	none
CS(=O)(=O)N1CCc2ccc(C(=O)Nc3ccc(Oc4ccccc4)cc3)cc21	none
Cc1cc(CNC(=O)[C@@H]2CCC[C@@H](NC(=O)CC(C)C)CN(C)C(=O)C2)no1	none
COc1ccc2c(c1)C1(CCN(S(=O)(=O)c3cccc(F)c3)C1)C(=O)N2 (stereo not given)	none
CCOc1ccccc1NC(=O)c1cc(S(=O)(=O)NC2CCCC2)ccc1F	none
Cc1nc(-c2ccc(C(F)(F)F)cc2)cc([C@H]2CN3CC[C@H]2C[C@@H]3CNS(C)(=O)=O)n1	none
CC(=O)c1ccc(N2CCN(S(=O)(=O)c3ccc4[nH]c5c(c4c3)CCCCC5)CC2)cc1	none
CCC(C)NC(=O)N1CC(Oc2ccc(-c3nc(-c4ccccc4)no3)cc2)C1 (stereo not given)	none
